# Where “and” joins values, the source holds several entries; their conditions need not be identical. Identical values can stand only once. In all, about 5,300 compounds were measured (“PER2::LUC luminescence relative to vehicle control”: median about 0.96, highest 2% from about 1.3 on). The entries come from a sample that favours the highest values as a whole.
# Tested on: mPer2Luc MEF
# Experiment: PER2::LUC luminescence relative to vehicle control (fold of vehicle); higher = higher PER2::LUC reporter signal
# Conditions: 10 µM
# Procedure, shortened: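 Compounds from commercial libraries were added at 10 μM to 384-well plates seeded 48 h earlier with ~3000 mPer2Luc mouse embryonic fibroblasts per well. The cells were kept in DMEM with 10% FBS at 37 °C and 5% CO2. Luminescence was read with ONE-Glo 24 h and 30 h after treatment, then an alamarBlue viability assay was run. Values are PER2::LUC luminescence relative to vehicle control, as fold change.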
Compound,PER2::LUC luminescence (time after treatment 24 h),PER2::LUC luminescence (time after treatment 30 h)
CCOC(=O)C1=C(COCCN)NC(C)=C(C(=O)OC)[C@@H]1c1ccccc1Cl,0.445,0.46
O=c1cc(-c2ccccc2)oc2cc(O)ccc12,1.48,1.84
NCCCCCCCCCCNCCCN,0.962,0.892
CN(NC(=O)CC(=O)NN(C)C(=S)c1ccccc1)C(=S)c1ccccc1,1.68,1.1
COc1cnc(NS(=O)(=O)c2ccc(N)cc2)nc1,0.926,1
CCC1=C[C@H]2CN(C1)Cc1c([nH]c3ccccc13)[C@@](C(=O)OC)(c1cc3c(cc1OC)N(C)[C@H]1[C@@](O)(C(=O)OC)[C@H](OC(C)=O)[C@]4(CC)C=CCN5CC[C@]31[C@@H]54)C2,0.279,0.324
CCCCN1CCCC1CNC(=O)c1cc(C#N)c2ccccc2c1OC (stereo not drawn),1,1.58
COc1cc(N2CCOCC2)ccc1Nc1ncc(F)c(Nc2ccccc2NS(C)(=O)=O)n1,0.771,0.673
O=c1ncccn1[C@@H]1O[C@H](CO)[C@@H](O)[C@H]1O,0.999,1.07
NC[C@H]1CC[C@H](C(=O)Oc2ccc(CCC(=O)O)cc2)CC1,0.828,0.901
N[C@@H](CCS(=O)O)C(=O)O,0.964,0.944
CCCCC(CC)COC(=O)C=Cc1ccc(OC)cc1 (stereo not drawn),1.09,1.14
O=C(O)/C=C/c1ccc(-c2ccc(O)c(C34CC5CC(CC(C5)C3)C4)c2)cc1,0.735,0.721
CCC(=O)O[C@]1(C(=O)CCl)[C@@H](C)C[C@H]2[C@@H]3CCC4=CC(=O)C=C[C@]4(C)[C@@]3(F)[C@@H](O)C[C@@]21C,0.711,1.08
CCOc1ccc(-n2c(C(C)N(Cc3cccnc3)C(=O)Cc3ccc(OC(F)(F)F)cc3)nc3ncccc3c2=O)cc1 (stereo not drawn),0.97,0.944
O=C[C@H](O)[C@H](O)CO,0.921,0.987
Cc1ccc(C(=O)Nc2ccc(S(=O)(=O)O)c3cc(S(=O)(=O)O)cc(S(=O)(=O)O)c23)cc1NC(=O)c1cccc(NC(=O)Nc2cccc(C(=O)Nc3cc(C(=O)Nc4ccc(S(=O)(=O)O)c5cc(S(=O)(=O)O)cc(S(=O)(=O)O)c45)ccc3C)c2)c1,0.964 and 0.875,0.981 and 0.97
CCOc1ccc(C(=O)c2ccc(OC)c(O)c2O)cc1,0.983,0.916
COc1ccc(C2C(=O)c3ccccc3C2=O)cc1,1.08,1.36
Cc1cc(Nc2ccc(NC(=O)c3ccc(Nc4ccnc5ccccc45)cc3)cc2)nc(N)n1,0.945,1
O=C(Nc1ccc(C(F)(F)F)cn1)c1cccc2cccnc12,1.02,1.03
CC(COc1ccc(/C=C/c2ccccc2)cc1)[N+](C)(C)C (stereo not drawn),0.936,1.02
N=C(N)SCc1ccc(CSC(=N)N)s1,1.01 and 0.976,1.01 and 0.977
CNCc1ccc(C)c(NC(=O)c2ccc(Nc3nc(-c4ccccc4)c4ccccc4n3)cc2)c1,0.439,0.475
C[C@H](CCC(=O)NCCC[N+](C)(C)CCCS(=O)(=O)[O-])[C@H]1CC[C@H]2[C@@H]3[C@H](O)C[C@@H]4C[C@H](O)CC[C@]4(C)[C@H]3C[C@H](O)[C@]12C,1.06,0.883
COc1cc([C@@H]2CC(=O)c3c(O)cc(O)cc3O2)ccc1O,0.985,0.942
CN(c1nccc(=O)[nH]1)C1CCN(c2nc3ccccc3n2Cc2ccc(F)cc2)CC1,1.07,1.45
Nc1ccc(CCNc2ncnc3c2ncn3C2OC(CO)C(O)C2O)cc1 (stereo not drawn),0.951,0.857
CCCCOC(=O)c1ccc(N)cc1,1.06 and 1.09,1.28 and 1.2

# — the supplement of paper PMC9334596
